# Inconclusive results are not listed. The source made the active and inactive calls. Rule for the calls: active = hit-call score of the fitted dose curve at least 0.9, where 1 is the maximum; inconclusive = response in the unintended direction; inactive = score below 0.9.
# How the values were obtained:
# [1] = biological target: human Protein Tyrosine Phosphatase Non-receptor Type 2 (PTPN2), PTPN2 (gene 5771) (UniProt P17706); assay: NVS_ENZ_hPTPN2: NovaScreen (NVS) Enzymatic Assay for human Protein Tyrosine Phosphatase Non-receptor Type 2 (PTPN2) (AID 2283207)
# Chain of human Protein Tyrosine Phosphatase Non-receptor Type 2 (PTPN2), PTPN2 (gene 5771) (P17706 whole entry, looked up): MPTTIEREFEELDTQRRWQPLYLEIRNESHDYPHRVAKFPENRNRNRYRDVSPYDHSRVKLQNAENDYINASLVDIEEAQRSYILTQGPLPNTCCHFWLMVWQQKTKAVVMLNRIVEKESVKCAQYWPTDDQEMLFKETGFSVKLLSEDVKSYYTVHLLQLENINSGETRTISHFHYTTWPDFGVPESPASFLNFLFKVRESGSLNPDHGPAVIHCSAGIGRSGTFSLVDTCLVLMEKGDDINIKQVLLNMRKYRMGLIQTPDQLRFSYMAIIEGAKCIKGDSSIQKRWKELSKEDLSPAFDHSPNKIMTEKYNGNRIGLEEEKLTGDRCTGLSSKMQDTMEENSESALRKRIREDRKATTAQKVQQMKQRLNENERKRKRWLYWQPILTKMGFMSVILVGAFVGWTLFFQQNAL
# Method in brief: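 Cell-free recombinant enzyme with fluorescent substrate, product separated by electrophoretic mobility shift; read 1 h after dosing. Primary screen single concentration (25 uM) in duplicate; actives followed in concentration series; loss of signal versus DMSO.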
# [2] = biological target: human Rho Associated Coiled-coil Containing Protein Kinase 1 (ROCK1), ROCK1 (gene 6093) (UniProt Q13464); assay: NVS_ENZ_hROCK1: NovaScreen (NVS) Enzymatic Assay for human Rho Associated Coiled-coil Containing Protein Kinase 1 (ROCK1) (AID 2283214)
# Method in brief: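 Cell-free recombinant human ROCK1 activity assay; fluorescent substrate and product separated by electrophoretic mobility shift, read 1 h after dosing. Screened in duplicate at 25 uM; loss of signal versus DMSO baseline scored as inhibition.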
# [3] = biological target: human Raf-1 Proto-Oncogene, serine/threonine Kinase (RAF1), RAF1 (gene 5894) (UniProt P04049); assay: NVS_ENZ_hRAF1: NovaScreen (NVS) Enzymatic Assay for human Raf-1 Proto-Oncogene, serine/threonine Kinase (RAF1) (AID 2283216)
# Chain of human Raf-1 Proto-Oncogene, serine/threonine Kinase (RAF1), RAF1 (gene 5894) (P04049 whole entry, looked up): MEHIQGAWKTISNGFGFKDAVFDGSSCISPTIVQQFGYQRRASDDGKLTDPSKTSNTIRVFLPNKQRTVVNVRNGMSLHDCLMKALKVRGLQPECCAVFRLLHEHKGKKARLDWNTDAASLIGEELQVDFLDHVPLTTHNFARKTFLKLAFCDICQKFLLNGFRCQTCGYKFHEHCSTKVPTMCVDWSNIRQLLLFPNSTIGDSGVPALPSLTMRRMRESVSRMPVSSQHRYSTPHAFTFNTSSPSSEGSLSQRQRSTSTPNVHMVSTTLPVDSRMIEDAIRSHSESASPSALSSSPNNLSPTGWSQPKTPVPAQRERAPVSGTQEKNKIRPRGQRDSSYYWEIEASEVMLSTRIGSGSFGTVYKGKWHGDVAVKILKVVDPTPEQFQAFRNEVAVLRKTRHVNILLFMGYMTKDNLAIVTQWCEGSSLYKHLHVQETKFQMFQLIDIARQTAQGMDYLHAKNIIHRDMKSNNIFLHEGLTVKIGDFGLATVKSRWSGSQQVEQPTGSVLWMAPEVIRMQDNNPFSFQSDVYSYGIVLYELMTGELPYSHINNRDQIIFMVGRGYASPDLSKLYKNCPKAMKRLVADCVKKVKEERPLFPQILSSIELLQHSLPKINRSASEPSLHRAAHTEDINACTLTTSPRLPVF
# Method in brief: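 Cell-free recombinant kinase with specific fluorescent substrate, product separated by electrophoretic mobility shift; read 1 h after dosing. Primary screen at 25 uM in duplicate; hits then run in concentration-response up to 50 uM, fitted as loss of signal versus DMSO.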
# [4] = biological target: human Protein Tyrosine Phosphatase Non-receptor Type 1 (PTPN1), PTPN1 (gene 5770) (UniProt P18031); assay: NVS_ENZ_hPTPN1: NovaScreen (NVS) Enzymatic Assay for human Protein Tyrosine Phosphatase Non-receptor Type 1 (PTPN1) (AID 2283201)
# Chain of human Protein Tyrosine Phosphatase Non-receptor Type 1 (PTPN1), PTPN1 (gene 5770) (P18031 whole entry, looked up): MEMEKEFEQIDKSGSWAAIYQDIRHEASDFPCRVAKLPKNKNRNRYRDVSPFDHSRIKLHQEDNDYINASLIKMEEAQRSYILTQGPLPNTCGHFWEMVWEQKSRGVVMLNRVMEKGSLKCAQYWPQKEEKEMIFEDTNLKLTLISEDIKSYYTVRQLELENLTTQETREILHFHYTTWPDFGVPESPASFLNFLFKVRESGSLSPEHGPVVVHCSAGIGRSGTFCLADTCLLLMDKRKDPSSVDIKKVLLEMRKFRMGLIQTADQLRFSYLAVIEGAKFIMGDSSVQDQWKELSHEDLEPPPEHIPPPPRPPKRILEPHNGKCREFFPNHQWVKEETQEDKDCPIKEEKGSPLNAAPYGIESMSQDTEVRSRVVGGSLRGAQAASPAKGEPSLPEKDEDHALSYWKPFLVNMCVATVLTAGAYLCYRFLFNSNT
# Method in brief: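 Cell-free fluorogenic-substrate activity assay on recombinant enzyme, read 1.33 h after dosing by fluorescence and electrophoretic mobility shift; loss of signal vs DMSO baseline. Primary screen in duplicate at 25 uM, hits then run in concentration-response up to 50 uM.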
# [5] = biological target: human Phosphatase and Tensin Homolog (PTEN), PTEN (gene 5728) (UniProt P60484); assay: NVS_ENZ_hPTEN: NovaScreen (NVS) Enzymatic Assay for human Phosphatase and Tensin Homolog (PTEN) (AID 2283203)
# Chain of human Phosphatase and Tensin Homolog (PTEN), PTEN (gene 5728) (P60484 whole entry, looked up): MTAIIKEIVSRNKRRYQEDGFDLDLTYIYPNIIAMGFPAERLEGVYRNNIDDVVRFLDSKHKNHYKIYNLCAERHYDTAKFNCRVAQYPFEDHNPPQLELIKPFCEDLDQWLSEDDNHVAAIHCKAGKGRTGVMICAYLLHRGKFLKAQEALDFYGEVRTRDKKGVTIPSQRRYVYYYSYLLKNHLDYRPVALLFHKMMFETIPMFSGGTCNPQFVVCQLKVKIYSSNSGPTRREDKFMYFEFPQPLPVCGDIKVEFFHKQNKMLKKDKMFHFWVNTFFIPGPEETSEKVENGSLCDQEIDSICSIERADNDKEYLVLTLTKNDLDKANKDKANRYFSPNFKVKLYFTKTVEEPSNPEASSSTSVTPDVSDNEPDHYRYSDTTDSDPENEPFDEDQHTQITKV
# Method in brief: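 Cell-free recombinant human PTEN with fluorescent substrate; product separated by electrophoretic mobility shift and read by fluorescence 1 h after dosing. Primary screen in duplicate at 25 uM, actives followed in concentration series versus DMSO.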
# [6] = biological target: Tyrosine-protein phosphatase non-receptor type 12 (Homo sapiens) (UniProt Q05209); assay: NVS_ENZ_hPTPN12: NovaScreen (NVS) Enzymatic Assay for human Protein Tyrosine Phosphatase Non-receptor Type 12 (PTPN12) (AID 2283204)
# Method in brief: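 Single-concentration duplicates (25 uM) preceded singleton concentration-response up to 50 uM for chemicals passing threshold. Cell-free recombinant PTPN12 activity was read 1.33 h after dosing via fluorescence after mobility-shift separation; loss of signal versus DMSO.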
# [7] = biological target: Tyrosine-protein phosphatase non-receptor type 13 (Homo sapiens) (UniProt Q12923); assay: NVS_ENZ_hPTPN13: NovaScreen (NVS) Enzymatic Assay for human Protein Tyrosine Phosphatase Non-receptor Type 13 (PTPN13) (AID 2283205)
# Method in brief: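 Cell-free assay of recombinant human PTPN13 with a fluorescent substrate, product separated by electrophoretic mobility shift and read 0.5 h after dosing. Primary screen at 25 uM in duplicate, then concentration-response up to 50 uM. Loss of signal fitted against DMSO.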
# [8] = biological target: human Protein Tyrosine Phosphatase Non-receptor Type 4 (PTPN4), PTPN4 (gene 5775) (UniProt P29074); assay: NVS_ENZ_hPTPN4: NovaScreen (NVS) Enzymatic Assay for human Protein Tyrosine Phosphatase Non-receptor Type 4 (PTPN4) (AID 2283208)
# Method in brief: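 Cell-free assay of PTPN4 expressed in Sf9 cells, using a fluorescent substrate with product separated by mobility shift; read 1.33 h after dosing. Single-point screen at 25 uM, then concentration-response up to 50 uM. Loss of signal relative to DMSO.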
# [9] = biological target: human Protein Tyrosine Phosphatase Non-receptor Type 9 (PTPN9), PTPN9 (gene 5780) (UniProt P43378); assay: NVS_ENZ_hPTPN9: NovaScreen (NVS) Enzymatic Assay for human Protein Tyrosine Phosphatase Non-receptor Type 9 (PTPN9) (AID 2283209)
# Method in brief: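 Sf9-expressed enzyme in a cell-free assay, fluorescence read 1.33 h after dosing with mobility-shift separation of substrate and product. Tested at 25 uM in duplicate, then up to 50 uM; signal loss versus DMSO.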
# [10] = biological target: human Protein Tyrosine Phosphatase Receptor Type B (PTPRB), PTPRB (gene 5787) (UniProt P23467); assay: NVS_ENZ_hPTPRB: NovaScreen (NVS) Enzymatic Assay for human Protein Tyrosine Phosphatase Receptor Type B (PTPRB) (AID 2283211)
# Method in brief: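 Recombinant human PTPRB with a fluorescent substrate, product separated by electrophoretic mobility shift; read 1 h after dosing. Primary screen in duplicate at 25 uM; actives then retested in concentration series; loss of signal versus DMSO.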
# [11] = biological target: human Protein Tyrosine Phosphatase Receptor Type F (PTPRF), PTPRF (gene 5792) (UniProt P10586); assay: NVS_ENZ_hPTPRF: NovaScreen (NVS) Enzymatic Assay for human Protein Tyrosine Phosphatase Receptor Type F (PTPRF) (AID 2283213)
# Chain of human Protein Tyrosine Phosphatase Receptor Type F (PTPRF), PTPRF (gene 5792) (P10586 whole entry, looked up): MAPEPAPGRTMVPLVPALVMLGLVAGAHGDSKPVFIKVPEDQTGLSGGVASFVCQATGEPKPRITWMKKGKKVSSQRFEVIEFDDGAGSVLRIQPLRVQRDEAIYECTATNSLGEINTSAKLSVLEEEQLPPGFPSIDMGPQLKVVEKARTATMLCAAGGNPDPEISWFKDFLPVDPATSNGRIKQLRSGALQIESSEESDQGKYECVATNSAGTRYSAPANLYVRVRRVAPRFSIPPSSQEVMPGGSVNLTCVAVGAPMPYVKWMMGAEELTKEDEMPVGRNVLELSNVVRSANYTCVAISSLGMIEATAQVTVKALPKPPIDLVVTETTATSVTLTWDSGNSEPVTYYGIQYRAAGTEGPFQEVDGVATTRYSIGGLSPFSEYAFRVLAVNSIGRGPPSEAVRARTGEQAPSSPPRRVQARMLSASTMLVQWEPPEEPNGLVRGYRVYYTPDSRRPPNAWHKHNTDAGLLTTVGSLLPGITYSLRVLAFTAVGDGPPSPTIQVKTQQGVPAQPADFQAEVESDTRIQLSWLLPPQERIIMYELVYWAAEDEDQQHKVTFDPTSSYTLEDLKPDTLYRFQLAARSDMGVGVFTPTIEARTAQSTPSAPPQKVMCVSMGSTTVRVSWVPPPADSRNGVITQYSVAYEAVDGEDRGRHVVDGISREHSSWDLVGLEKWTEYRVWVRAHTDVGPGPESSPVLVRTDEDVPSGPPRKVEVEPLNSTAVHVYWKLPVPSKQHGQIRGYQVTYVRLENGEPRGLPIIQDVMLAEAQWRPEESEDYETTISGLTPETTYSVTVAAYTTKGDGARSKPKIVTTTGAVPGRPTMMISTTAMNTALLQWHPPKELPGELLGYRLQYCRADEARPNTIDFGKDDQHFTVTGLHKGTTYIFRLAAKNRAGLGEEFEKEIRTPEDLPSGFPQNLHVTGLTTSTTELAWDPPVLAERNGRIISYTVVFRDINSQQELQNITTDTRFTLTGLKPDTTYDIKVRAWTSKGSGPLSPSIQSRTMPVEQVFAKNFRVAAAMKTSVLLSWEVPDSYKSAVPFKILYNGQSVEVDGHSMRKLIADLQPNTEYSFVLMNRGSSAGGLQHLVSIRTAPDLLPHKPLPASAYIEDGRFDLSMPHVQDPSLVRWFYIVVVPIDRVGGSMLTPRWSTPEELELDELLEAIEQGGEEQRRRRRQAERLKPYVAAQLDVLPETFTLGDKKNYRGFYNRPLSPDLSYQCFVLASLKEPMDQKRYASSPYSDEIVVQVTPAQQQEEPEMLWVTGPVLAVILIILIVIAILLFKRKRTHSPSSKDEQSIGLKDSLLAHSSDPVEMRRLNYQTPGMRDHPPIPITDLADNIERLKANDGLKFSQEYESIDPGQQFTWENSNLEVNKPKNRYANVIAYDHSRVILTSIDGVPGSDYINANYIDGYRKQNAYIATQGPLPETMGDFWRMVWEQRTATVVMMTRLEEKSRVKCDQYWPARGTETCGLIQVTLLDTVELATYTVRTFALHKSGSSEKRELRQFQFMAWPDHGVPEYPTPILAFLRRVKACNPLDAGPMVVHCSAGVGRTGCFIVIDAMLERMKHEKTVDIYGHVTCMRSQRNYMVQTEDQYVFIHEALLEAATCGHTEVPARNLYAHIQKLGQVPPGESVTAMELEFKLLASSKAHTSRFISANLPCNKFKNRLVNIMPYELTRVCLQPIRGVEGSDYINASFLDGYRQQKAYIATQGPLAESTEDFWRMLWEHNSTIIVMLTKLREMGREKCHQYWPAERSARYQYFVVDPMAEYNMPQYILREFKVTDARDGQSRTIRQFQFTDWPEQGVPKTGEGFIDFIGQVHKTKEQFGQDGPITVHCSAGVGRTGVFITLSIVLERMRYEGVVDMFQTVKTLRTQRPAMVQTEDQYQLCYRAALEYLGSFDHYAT
# Method in brief: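 Cell-free fluorescence enzyme assay with recombinant protein and substrate; product separated by electrophoretic mobility shift. Read 1 h after dosing, single 25 uM duplicate screen, then concentration-response up to 50 uM; loss of signal vs DMSO.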
# [12] = biological target: human Protein Tyrosine Phosphatase Receptor Type M (PTPRM), PTPRM (gene 5797) (UniProt P28827); assay: NVS_ENZ_hPTPRM: NovaScreen (NVS) Enzymatic Assay for human Protein Tyrosine Phosphatase Receptor Type M (PTPRM) (AID 2283215)
# Method in brief: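 Cell-free recombinant PTPRM with fluorogenic substrate; product separated from substrate by electrophoretic mobility shift and read by fluorescence, 1.33 h after dosing. Primary screen single concentration (25 uM) in duplicate; actives retested in concentration series; loss of signal versus DMSO.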
# [13] = biological target: human Sirtuin 3 (SIRT3), SIRT3 (gene 23410) (UniProt Q9NTG7); assay: NVS_ENZ_hSIRT3: NovaScreen (NVS) Enzymatic Assay for human Sirtuin 3 (SIRT3) (AID 2283222)
# Method in brief: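 Cell-free enzyme assay with recombinant protein and fluorescent substrate, product separated by electrophoretic mobility shift; read 1 hour after dosing. Screened in duplicate at 25 uM, then singleton concentration-response up to 50 uM; loss of signal versus DMSO.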
# [14] = biological target: human Tropomyosin Receptor Kinase A (TRKA), NTRK1 (gene 4914) (UniProt P04629); assay: NVS_ENZ_hTrkA: NovaScreen (NVS) Enzymatic Assay for human Tropomyosin Receptor Kinase A (TRKA) (AID 2283224)
# Method in brief: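 Recombinant human TrkA activity read after 1 h by fluorescence with electrophoretic mobility shift separating substrate and product. Primary screen in duplicate at 25 uM; actives were rerun in concentration-response up to 50 uM. Loss of signal versus DMSO.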
# [15] = biological target: Serine/threonine-protein phosphatase PP1-alpha catalytic subunit (Homo sapiens) (UniProt P62136); assay: NVS_ENZ_hPPP1CA: NovaScreen (NVS) Enzymatic Assay for human Protein Phosphatase 1 Aatalytic subunit Alpha (PPP1CA) (AID 2283200)
# Method in brief: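 Recombinant enzyme activity read by fluorescence with electrophoretic mobility shift separating substrate from product, 1.33 h after dosing; loss of signal vs DMSO baseline. Primary screen in duplicate at 25 uM; actives retested in concentration-response up to 50 uM.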
# [16] = biological target: Tyrosine-protein phosphatase non-receptor type 14 (Homo sapiens) (UniProt Q15678); assay: NVS_ENZ_hPTPN14: NovaScreen (NVS) Enzymatic Assay for human Protein Tyrosine Phosphatase Non-receptor Type 14 (PTPN14) (AID 2283206)
# Chain of Tyrosine-protein phosphatase non-receptor type 14 (Homo sapiens) (Q15678 whole entry, looked up): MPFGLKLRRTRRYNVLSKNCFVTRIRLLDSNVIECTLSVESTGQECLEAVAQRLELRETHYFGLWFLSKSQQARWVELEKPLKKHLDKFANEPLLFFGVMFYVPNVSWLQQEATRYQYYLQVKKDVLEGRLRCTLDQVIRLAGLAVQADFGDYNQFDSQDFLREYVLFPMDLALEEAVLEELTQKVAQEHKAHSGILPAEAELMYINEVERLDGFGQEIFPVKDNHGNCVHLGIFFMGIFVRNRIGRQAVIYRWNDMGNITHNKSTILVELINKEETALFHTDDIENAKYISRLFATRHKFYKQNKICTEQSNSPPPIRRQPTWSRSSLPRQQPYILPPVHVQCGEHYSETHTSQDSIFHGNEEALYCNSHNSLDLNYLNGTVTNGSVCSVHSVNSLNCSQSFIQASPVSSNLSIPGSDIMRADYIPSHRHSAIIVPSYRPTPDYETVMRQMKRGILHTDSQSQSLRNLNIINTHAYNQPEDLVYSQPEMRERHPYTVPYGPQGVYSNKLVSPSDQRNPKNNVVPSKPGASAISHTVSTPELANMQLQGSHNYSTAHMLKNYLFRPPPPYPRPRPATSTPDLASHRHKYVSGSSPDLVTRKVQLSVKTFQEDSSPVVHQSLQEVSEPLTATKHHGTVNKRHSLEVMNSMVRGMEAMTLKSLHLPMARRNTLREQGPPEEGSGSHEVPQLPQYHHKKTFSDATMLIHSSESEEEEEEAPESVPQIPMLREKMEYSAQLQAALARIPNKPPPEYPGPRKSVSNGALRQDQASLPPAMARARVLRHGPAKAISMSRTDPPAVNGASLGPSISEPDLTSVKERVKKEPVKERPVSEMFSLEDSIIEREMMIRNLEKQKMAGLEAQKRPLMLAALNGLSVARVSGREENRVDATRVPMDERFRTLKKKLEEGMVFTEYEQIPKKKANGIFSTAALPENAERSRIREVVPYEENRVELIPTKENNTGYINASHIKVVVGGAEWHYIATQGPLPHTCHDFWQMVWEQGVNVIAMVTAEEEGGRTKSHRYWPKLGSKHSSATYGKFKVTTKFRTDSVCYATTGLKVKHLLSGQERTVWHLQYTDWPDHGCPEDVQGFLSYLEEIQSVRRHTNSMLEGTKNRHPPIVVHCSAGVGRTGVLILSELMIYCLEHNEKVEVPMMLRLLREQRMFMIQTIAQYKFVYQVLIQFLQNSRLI
# Method in brief: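 Cell-free recombinant human PTPN14 with fluorescent substrate, read 0.5 h after dosing by fluorescence and electrophoretic mobility shift separating substrate from product. Primary screen at 25 uM in duplicate; hits run to 50 uM maximum; loss of signal versus DMSO.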
# [17] = biological target: human Sirtuin 2 (SIRT2), SIRT2 (gene 22933) (UniProt Q8IXJ6); assay: NVS_ENZ_hSIRT2: NovaScreen (NVS) Enzymatic Assay for human Sirtuin 2 (SIRT2) (AID 2283217)
# Method in brief: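 Cell-free recombinant human SIRT2, fluorescent substrate with product separated by electrophoretic mobility shift, 1 hr. Screened in duplicate at 25 uM; hits rerun singly in concentration-response up to 50 uM, relative to DMSO.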
# [18] = biological target: human Sirtuin 1 (SIRT1), SIRT1 (gene 23411) (UniProt Q96EB6); assay: NVS_ENZ_hSIRT1: NovaScreen (NVS) Enzymatic Assay for human Sirtuin 1 (SIRT1) (AID 2283219)
# Method in brief: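 Cell-free recombinant SIRT1 with a fluorescent substrate; substrate and product separated by electrophoretic mobility shift and read by fluorescence intensity, 1 h after dosing. Primary screen at 25 uM in duplicate; hits re-run in concentration-response up to 50 uM, relative to DMSO.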
compound,measurement,setting,value
CCOC(=O)C(C)OC(=O)c1cc(Oc2ccc(C(F)(F)F)cc2Cl)ccc1[N+](=O)[O-] (stereo not drawn),outcome,[1],inactive
same,outcome,[2],inactive
same,outcome,[3],inactive
CCCC(=NOCC)C1=C(O)CC(CC(C)SCC)CC1=O (stereo not drawn),outcome,[4],inactive
same,AC50,[5],18.2 µM (active)
same,outcome,[6],inactive
same,outcome,[7],inactive
same,outcome,[1],inactive
same,AC50,[8],17.9 µM (active)
same,AC50,[9],42.2 µM (active)
same,outcome,[10],inactive
same,outcome,[11],inactive
same,outcome,[12],inactive
same,outcome,[3],inactive
COc1ccc(-c2ccccc2)cc1NNC(=O)OC(C)C,outcome,[3],inactive
CCCCOCN(C(=O)CCl)c1c(CC)cccc1CC,outcome,[2],inactive
Clc1nc(Cl)nc(Nc2ccccc2Cl)n1,outcome,[13],inactive
same,AC50,[14],7.05 µM (active)
CCNC(=O)NC(=O)C(C#N)=NOC,outcome,[15],inactive
CC(C)=CC1C(C(=O)OCc2coc(Cc3ccccc3)c2)C1(C)C (stereo not drawn),outcome,[6],inactive
Nc1cnn(-c2ccccc2)c(=O)c1Cl,outcome,[4],inactive
Nc1c(Cl)c(Cl)nc(C(=O)O)c1Cl,outcome,[4],inactive
CCN(CC)C(=O)C(C)Oc1cccc2ccccc12 (stereo not drawn),outcome,[1],inactive
CCC(C)n1c(=O)[nH]c(C)c(Br)c1=O (stereo not drawn),outcome,[11],inactive
CCOP(=O)(OCC)Oc1nc(Cl)c(Cl)cc1Cl,outcome,[16],inactive
CC(C)NC(=O)N1CC(=O)N(c2cc(Cl)cc(Cl)c2)C1=O,outcome,[15],inactive
CS(=O)(=O)c1cc(C(F)(F)F)ccc1C(=O)c1cnoc1C1CC1,outcome,[16],inactive
CCOc1nc(F)cc2nc(S(=O)(=O)Nc3c(Cl)cccc3Cl)nn12,outcome,[4],inactive
same,AC50,[5],29.9 µM (active)
same,outcome,[11],inactive
O=C1C2CC=CCC2C(=O)N1SC(Cl)(Cl)Cl (stereo not drawn),AC50,[5],23 µM (active)
same,outcome,[16],inactive
same,AC50,[1],46.9 µM (active)
same,outcome,[9],inactive
same,outcome,[12],inactive
same,AC50,[17],13 µM (active)
same,AC50,[18],13.3 µM (active)
same,AC50,[13],39.5 µM (active)
